# PubChem BioAssay (NCI)
# Compounds without any hit were thinned out: in the full panel of roughly 83,000, 20% have a hit.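 In brief: 96-well plates, 48 h treatment, single concentration, percent growth endpoint.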 Calls of active or inactive are those of the source. How the source made its calls: active means growth percent below 10; inactive means the rest.
# Test system: HL-60(TB) leukemia
# Assay: NCI-60 one-dose screen, 48 h (100 = growth as untreated, 0 = no growth, -100 = all killed)
# Details: 10 µM unless noted
row,Compound,growth
1,CC(=O)n1c(/C(C#N)=C/c2ccc(N(C)C)cc2)cc2ccccc21,10.5% (inactive)
2,C=CCn1c(SCC(=O)Nc2ccc(C(=O)/C=C/c3cc(OC)c(OC)c(OC)c3)cc2)nnc1-c1cc(OC)c(OC)c(OC)c1,16.5% (inactive)
3,CCOC(=O)c1c2c(n3cccc(Cl)c13)C(=O)c1ncccc1C2=O,34% (inactive)
4,O=[N+]([O-])c1ccc2ncccc2c1Cl,11.6% (inactive)
5,CCSc1ccc([C@@H]2[C@@H](O)C(=O)N2c2cc(OC)c(OC)c(OC)c2)cc1,-35.4% (active)
